The values that follow come from PubChem BioAssay AID686978 (National Center for Advancing Translational Sciences (NCATS), 2013).

Several values for one entry are separate records, joined by “and”; a condition that tells them apart may be missing. Identical values can stand only once. Screen size: about 420,000 compounds; about 64,000 (15%) were called active. A call without a number means that no potency is given here. Another 27% or so got no clear call; they are omitted. Calls come from the whole dose curve; as a rule, active = well fitted inhibition curve with a large enough effect; inconclusive = small, poorly fitted or top-dose-only effect; inactive = flat fitted curve, though single readings scatter. Only a selection was taken, and actives are over-represented in it overall.
Potency is the fitted concentration of half-maximal effect.

A short description of this experiment: qHTS for Inhibitors of human tyrosyl-DNA phosphodiesterase 1 (TDP1): qHTS in cells in absence of CPT. Note: nearly all actives have a fitted effect of over 55% in size. The settings on record: DT40 Tdp1-/- hTDP1 cells, no CPT, ATP luminescence, 48 h; series mostly up to 46.2 µM. In a few lines:
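Chicken DT40 Tdp1-/- cells complemented with human TDP1, screened without camptothecin (DMSO vehicle only), 400 cells/well. Compounds pin-transferred, cells incubated at 37 °C for at least 48 hr. Growth read as ATP-dependent luminescence (CellTiter-Glo, 30 min at RT).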
For `COc1ccc(NC(=O)N2Cc3ccccc3-n3nncc3C2)cc1`, the Potency result is “inactive”.

`Cc1cccc(Cn2cccc(C(=O)Nc3ccc4c(c3)OCCO4)c2=O)c1`: the Potency is 20.6 µM (active).

Consider `O=C(Cc1ccccc1[N+](=O)[O-])N1CCN(Cc2ccc3c(c2)OCO3)CC1`, for which the Potency entry was “inactive”.

For `CN1CCN(C(=O)O[C@@H]2c3nccnc3C(=O)N2c2ccc(Cl)cn2)CC1`, the Potency entry is “inactive”.

In the case of `COc1ccc(CCn2c(O)c(C=NCCCn3ccnc3)c(=O)[nH]c2=O)cc1OC`, the Potency entry was “inactive”.

Consider `OCC#CC[N+]1(CC#Cc2ccccc2)CCCC1`, for which the Potency result was “inactive”.

`O=C(CN1CCCC1=O)NCCc1ccccc1`: the Potency entry was “inactive”.

`C/C(=C\C=C/[C@@H](C)C(=O)O)[C@H]1CN[C@H](C(=O)O)[C@@H]1CC(=O)O`: the Potency entry is “inactive”.

For the molecule `COC(=O)CN(CCCl)P1(=O)OCCCN1CCCl` (centres undefined), the Potency entry is “inactive”.

With `COC(=O)C1=C(c2ccc(Cl)c(C(F)(F)F)c2)C[C@@H]2CC[C@H]1N2C(=O)NC(C)C`, the Potency is 20.6 µM (active).

On to `COc1ccc(C)cc1N(CC(=O)N1CCC(C)CC1)S(=O)(=O)c1ccc(C)cc1`, for which the Potency is 13 µM (active).

`C[C@@]1([C@@H](NP(=O)(c2ccccc2)c2ccccc2)c2ccccc2)C[C@H]1CCO`: the Potency was 18.4 µM (active).

For `COP(=O)(NS(=O)(=O)c1ccccc1)OC`, the Potency result is “inactive”.

For `COC(=O)C[C@H]1CC[C@H]2NC[C@@H](O)COC[C@@H]2O1`, the Potency entry was “inactive”.

In the case of `O=c1[nH]c(=O)n(-c2ccc(F)cc2)c(O)c1C=NCCN1CCCCC1`, the Potency entry is “inactive”.

As for `Fc1ccc(C(OCCN2CCN(C/C=C\c3ccccc3)CC2)c2ccc(F)cc2)cc1`, the Potency is 6.68 µM (active).

As for `O=c1c2ccccc2nc(-c2ccccc2)n1-c1ccccn1`, the Potency result was “inactive”.

On to `CCN1C(=O)C(=Cc2c(C)n(CC(=O)NCC3CCCO3)c3ccccc23)C(=O)N(CC)C1=S` (centres undefined), for which the Potency result is “inactive”.

Turning to `COc1ccc(Cn2c(O)c(/C=C3/C=CC=N3)c(=O)[nH]c2=O)cc1`, the Potency is 16.4 µM (active).

For the molecule `C[C@@H]1Cn2cnc(C(=O)Nc3ccc(CNC(=O)OC(C)(C)C)cc3)c2C(=O)N1`, the Potency entry is “inactive”.

On to `CC(C)Nc1nc(Cl)nc(NC(C)C)n1`, for which the Potency entry is “inactive”.

As to `CCOC(=O)C1CN(C)CCC1=O` (centres undefined), the Potency result is “inactive”.

For `O=C(NCC1=C(c2ccc3ccccc3c2)C[C@@H]2CC[C@H]1N2Cc1ccco1)c1cccs1`, the Potency was 23.1 µM (active).

Consider `Cc1ccc(C)c(NS(=O)(=O)c2ccc(OCC(=O)NCc3cccnc3)cc2)c1`, for which the Potency entry was “inactive”.

In the case of `CCCCC(=O)N/N=C/c1c(O)n(CC)c(=S)n(CC)c1=O`, the Potency is 10.3 µM (active).

On to `CC(=CCOc1ccc2ccc(=O)oc2c1)C1=CC(=O)C(C)(C)O1`, for which the Potency is 3.26 µM (active).

As for `CC1=CC(=Cc2sc3ccccc3[n+]2C)C=C(C)O1`, the Potency was 0.0164 µM (active).

In the case of `CCCCn1c(=O)c(C(=O)Nc2ccccc2Cl)c(O)c2ccccc21`, the Potency was 25.9 µM (active).

As for `C[C@]12CCC3C(CC[C@H]4[C@H](O)[C@H](O)CC[C@]34C)C1CCC2=O` (some centres undefined), the Potency is 13 µM (active).

In the case of `c1ccc(N2Cc3ccccc3-n3nncc3C2)nc1`, the Potency result is “inactive”.

`COc1cccc(OC)c1C(=O)NC(=S)N1C[C@H]2C[C@H](C1)c1cccc(=O)n1C2`: the Potency entry was “inactive”.

With `CNC(=S)N/N=C1\C2CN3CCN(C2)CC1(c1ccccc1)C3`, the Potency entry was “inactive”.

With `CN1CCC(N(C)Cc2cccnc2)CC1`, the Potency entry is “inactive”.

As to `COc1cc(OC)cc(C2(C#N)CCN(C)CC2)c1`, the Potency result was “inactive”.

`NC(=O)Nc1cccc(C(F)(F)F)c1`: the Potency entry was “inactive”.

Turning to `CC[C@H]1CN2CCc3cc(OC)c(OC)cc3[C@@H]2C[C@@H]1C[C@H]1NCCc2cc(OC)c(OC)cc21`, the Potency was 150 nM (active) and 36.6 nM (active).

On to `Cc1cc(C(=O)OCC(=O)Nc2c(F)cccc2F)c(C)n1C1CC1`, for which the Potency entry was “inactive”.

Consider `CC(C)N(CC#CCC1(O)c2ccccc2-c2ccccc21)C(C)C`, for which the Potency entry was “inactive”.

`c1ccc(CCNC2CCCCCC2)cc1`: the Potency entry is “inactive”.

On to `O=c1[nH]c(=O)n(CCc2ccc(F)cc2)c(O)c1/C=N/N1CCCCC1`, for which the Potency result is “inactive”.

Take `CCCCn1c(O)c(C(CC)=NCc2ccco2)c(=O)[nH]c1=O`: the Potency entry is “inactive”.

For the molecule `COC(=O)C1=C(c2ccc(OCc3ccccc3)cc2)C[C@@H]2CC[C@H]1N2C(=O)NCc1cccc(F)c1`, the Potency was 14.6 µM (active).

As to `Cc1ccc(-n2c(O)c(C=NCC3CCCO3)c(=O)[nH]c2=O)c(C)c1` (centres undefined), the Potency result is “inactive”.

In the case of `CC[N+](CC)(CC)CCCCCCCCCC[N+](CC)(CC)CC`, the Potency entry is “inactive”.

Take `c1ccc2c(c1)[I+]c1ccccc1-2`: the Potency is 33.5 nM (active) and 15.8 nM (active) and 126 nM (active).

Take `Cc1ccc(S(=O)(=O)N2CCCc3cc(NS(=O)(=O)c4cc(C)ccc4C)ccc32)cc1`: the Potency is 13 µM (active).

On to `O=C(COC(=O)Cc1ccccc1)Nc1ccc(F)cc1`, for which the Potency result is “inactive”.

`CCN1C(=O)NC(=O)C2(CCCC2)C1=O`: the Potency entry is “inactive”.

On to `Nc1ccc([N+](=O)[O-])cc1`, for which the Potency entry was “inactive”.

As to `COC(=O)C1=C(c2ccc(OCc3ccccc3)cc2)C[C@@H]2CC[C@H]1N2C(=O)NCc1ccc(Cl)cc1`, the Potency was 16.4 µM (active).

As to `CC1C2Cn3c(nc4ccccc43)C1N(C)O2` (centres undefined), the Potency entry was “inactive”.

For the molecule `CC(C)c1ccc(-n2c(O)c(/C=N/N3CCOCC3)c(=O)[nH]c2=S)cc1`, the Potency result was “inactive”.

For the molecule `Cc1ncsc1CCCl`, the Potency result was “inactive”.

In the case of `CCn1cc2nc(SCc3ccccc3Cl)n(CCc3ccccc3)c(=O)c2n1`, the Potency is 20.6 µM (active).

As for `Cn1c(O)c(C=NCCN2CCNCC2)c(=O)n(C)c1=O`, the Potency entry was “inactive”.

For `Oc1cc2c(cc1CN1CCN(c3ccccc3)CC1)OCO2`, the Potency entry was “inactive”.

On to `Cc1ccc(-c2nc3ccccc3c(=O)n2-c2ccc(Br)cn2)cc1`, for which the Potency result was “inactive”.

Turning to `CCOP(=S)(OCC)SCOC(=O)NCC(=O)OC`, the Potency result was “inactive”.

Turning to `COc1ccccc1CNC(=O)Cn1c(=O)oc2cc(Cl)ccc21`, the Potency is 18.4 µM (active).

Consider `O=C(NC(=S)N1C[C@H]2C[C@H](C1)c1cccc(=O)n1C2)c1ccc(F)cc1`, for which the Potency result is “inactive”.

For `c1ccc(Cc2nn3c(Cn4cnc5ccccc54)nnc3s2)cc1`, the Potency is 23.1 µM (active).

For `O=C(c1ccccc1[N+](=O)[O-])N1CCC2(CC1)OCCO2`, the Potency entry is “inactive”.

With `COC(=O)COc1cc(C)cc2oc(=O)c3c(c12)CCCC3`, the Potency entry was “inactive”.

Take `O=C(CCCn1c(=O)[nH]c2cc(Cl)ccc2c1=O)N1CCC2(CC1)OCCO2`: the Potency entry was “inactive”.

In the case of `Fc1ccc(N2CCN(Cc3ccc4c(c3)OCO4)CC2)cc1`, the Potency entry is “inactive”.

Take `CC1CCC(N(C)C2CCN(C)CC2)CC1` (centres undefined): the Potency result is “inactive”.

`Nc1ccc(C(=O)N/N=C2/CN3CCC2CC3)cc1`: the Potency result is “inactive”.

As for `CN(C(=O)CSc1nc2ccc(NC(=O)COc3ccccc3)cc2s1)c1ccccc1`, the Potency is 11.6 µM (active).

Regarding `CC1CC=CCC12C(=O)NC(=S)NC2=O` (centres undefined), the Potency result was “inactive”.
